Screening data as filed in PubChem.
Only a selection was taken, and hits are over-represented in it overall.
Pf apPOL block = Pf-apPOL DNA polymerase inhibition. inhibition, % at 10 µM. Recombinant Pf-apPOL, molecular beacon fluorescence, 1.5 h. actives 0.25% (n = 210,000)
mHTT-CaM PPI inh = mHTT-calmodulin interaction abrogation; actives 3.6% (n = 190,000); P42858; AlphaScreen His-mHTT/GST-CaM binding, luminescence; inhibition, % at 15 µM;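 also: 0% = both proteins with DMSO and 100% = one protein alone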
* marks the source's active call; other numbers are inactive results; i = inactive; nt = no result given; + = active, no number. Rule as the data show it: active = inhibition above about 50%; inactive = the rest.

SMILES	Pf apPOL block	mHTT-CaM PPI inh
COc1ccc(CN2CCN(C/C=C/c3ccccc3)CC2)cc1OC	-12	7
O=C(NC(Nc1ccc(Br)cc1)C(=O)c1ccccc1)c1cccs1 (stereo not given)	-2	63*
Cc1cc(NCC(O)c2ccc([N+](=O)[O-])cc2)nc(-n2nc(C)cc2C)n1 (stereo not given)	-2	97*
CC(=O)c1ccc(N2C(=O)CC(N3CCN(c4ccccn4)CC3)C2=O)cc1 (stereo not given)	0	0
O=C(Nc1nccs1)C1CC(=O)N(CCc2c[nH]c3ccc(Cl)cc23)C1 (stereo not given)	0	63*
O=C(c1ccccc1)N1CCC(CCNS(=O)(=O)c2ccc(F)cc2F)CC1	3	50*
CC(=O)N1N=C(c2ccc(Br)cc2)CC1c1ccc(Br)cc1 (stereo not given)	-10	4
Cc1cc(C)nc(SC(NC(=O)c2ccccc2)C(=O)c2ccccc2)n1 (stereo not given)	0	94*
CCOc1ccc(CN2CCCC2c2c(C)noc2C)cc1OC (stereo not given)	6	5
CCOC(=O)C(=O)NCC(c1cccs1)S(=O)(=O)c1cccs1 (stereo not given)	2	-2
Nc1ccc2nc(-c3ccc(N)c(Cl)c3)[nH]c2c1	14	66*
Cc1[nH]nc(-c2cccn2C)c1NC(=O)c1ccc(F)cc1F	-5	15
COc1cccc(C(=O)N2CCc3c(c(C(=O)NCc4ccc(F)cc4)nn3C)C2)c1	-14	86*
COc1ccc(C(Nc2ccccn2)c2ccc3cccnc3c2O)cc1OC (stereo not given)	-4	100*
CC1CCCN(C(=O)CC2Sc3ncccc3N(C)C2=O)C1 (stereo not given)	-4	-7
CC(C)c1cc(C2CCCN2C(=O)NCc2ccc(F)cc2)no1 (stereo not given)	0	1
Cc1cc(O)c2c(c1)OC(=Cc1cccc(Br)c1)C2=O	-13	56*
CC1(C)CC(=O)C2=C(C1)NC1=C(C(=O)c3ccccc31)C2c1cccs1 (stereo not given)	0	47
COc1cccc(C2=NN(C(=O)CN3CCOCC3)C(c3ccccc3C)C2)c1 (stereo not given)	-2	38
O=C1S/C(=C\c2ccc(Br)cc2)C(=O)N1CN1CCCCC1	-2	-4
CCc1ccc(S(=O)(=O)Nc2ccc(Cl)cn2)cc1	10	-1
COc1ccc(C2CC(c3ccccc3OC)n3nc(N)nc3N2)cc1 (stereo not given)	-4	2
CN(C)Cc1c(O)ccc2c1OC(=Cc1ccncc1)C2=O	-1	-7
CCc1nnc(NC(=O)CSc2nnc(-c3ccco3)c(-c3ccco3)n2)s1	5	65*
COc1ccccc1CC(=O)Nc1cc(C)ccn1	-1	-2
SMILES	Pf apPOL block	mHTT-CaM PPI inh
Cc1ccccc1NS(=O)(=O)c1ccc2nc(-c3ccccc3)[nH]c2c1	11	1
CN(CC(=O)NCc1ccccc1)S(=O)(=O)c1ccc2[nH]c3c(c2c1)CCCC3	-4	46
Cc1cc(=O)n(CC(=O)Nc2ccccc2)c(N2CCCCC2)n1	-2	-15
N#Cc1nc(-c2cccs2)oc1N1CCN(C(=O)c2ccco2)CC1	-2	-2
COc1ccc(C2C(C#N)=C(N)Oc3cccc(O)c32)cc1 (stereo not given)	-5	8
O=C(c1ccccc1-c1ocnc1C(=O)N1CCCC1)N1CCCCC1	-3	-1
CCOC(=O)C(C)=NNc1cc(C(F)(F)F)ccc1N1CCOCC1	-7	nt
CC(C)CSc1oc(-c2cccs2)nc1S(=O)(=O)c1ccccc1	2	-33
Cc1ccc(C(=O)Nc2ccc3c(c2)Sc2ncccc2C(=O)N3C)cc1	-12	10
CC(C)n1cc2cc(C(=O)NCc3ccc(Cl)cc3)sc2c1	-1	73*
Cc1ccc(CN2C(=O)CCc3c(C)nc(-c4ccccc4)nc32)o1	20	90*
Cc1noc(C)c1C(=O)ON=C(N)Cc1ccc(-c2csnn2)cc1	-4	nt
Cc1nc2c(C(=O)NC3CCCC3)cnn2c(C)c1Cc1ccc(Cl)cc1	-9	-6
O=S1(=O)C=C(Sc2cccc3cccnc23)c2ccccc21	6	68*
Oc1c(Cl)cc(Cl)cc1CNc1ccc(F)c(F)c1	0	100*
CC1=NN(c2ccc(C(=O)O)cc2)C(=O)/C1=C/c1ccc(N(C)C)cc1	-4	4
Cc1ccc(C(=O)NCc2ccc3c(c2)nnn3C)c(C)c1	3	-11
O=C(Nc1ccc(N2CCOCC2)c(Cl)c1)c1ccccc1	-156	-7
COc1ccccc1CC(=O)N1CCC2(C1)NCc1ccccc1NC2=NC(C)(C)C (stereo not given)	-5	47
CCn1ccc2oc(C)c(C(=O)N3CCC(C)CC3)c2c1=O	0	-10
O=c1c(N=Cc2ccccc2)cc2[nH]c3ccccc3c2n1-c1ccccc1	-5	99*
O=C(NCCc1c[nH]c2ccccc12)c1csc(NS(=O)(=O)c2cccs2)n1	-13	-10
O=C1c2cccnc2C(=O)N1c1ccc(Cc2ccc(N3C(=O)c4cccnc4C3=O)cc2)cc1	8	80*
CC(Cl)C(=O)N1CCC2(CC1)SCC(=O)N2c1ccc(F)cc1 (stereo not given)	2	0
Cn1c(N2CCC(C(=O)NCCCc3ccccc3)CC2)cc(=O)n(C)c1=O	2	24
SMILES	Pf apPOL block	mHTT-CaM PPI inh
C[C@H](c1ccccc1)N1C[C@H](COCc2ccccc2)Oc2cc(N3CC[C@H](N(C)C)C3)ccc2S1(=O)=O	-5	-11
O=C(c1ccc(F)cc1)N1CCC(CCNS(=O)(=O)c2ccccc2Cl)CC1	6	39
COc1ccc(OC)c(NC(=O)C2CC(=O)N(CCc3c[nH]c4ccc(Cl)cc34)C2)c1 (stereo not given)	1	81*
CC1CCc2nn(CC(=O)Nc3cc(F)ccc3F)c(=O)cc2C1 (stereo not given)	-12	-3
Cc1cccc(NC(=O)CSc2nnc(NC(=O)Cc3ccccc3)s2)c1C	-3	-20
CCCn1cnnc1C1CCCCN1C(=O)CC1CCCC1 (stereo not given)	-1	-4
COc1cc(C2Oc3c(OC)cccc3C3CC(c4ccco4)=NN32)cc(OC)c1OC (stereo not given)	-14	38
O=C(O)c1coc2c1C(=NNc1ccccc1)CCC2	-12	nt
CCc1ccccc1NC(=O)C1CCc2nc(N3CCN(C(=O)C(C)C)CC3)sc2C1 (stereo not given)	-5	8
Cc1cc(C)c(NC(=O)Cn2c(C)nc3c(c2=O)CCN(Cc2ccccc2)C3)c(C)c1	-5	19
O=C1NC(c2ccc(-c3ccc(F)cc3)o2)Nc2sc3c(c21)CCCC3 (stereo not given)	19	63*
O=C(O)COc1nc(N2CCOCC2)nc(N2CCOCC2)n1	-4	6
CCOc1cccc(C(Nc2ccccn2)c2ccc3ccc(C)nc3c2O)c1O (stereo not given)	-7	67*
Nc1cc(Br)cc2cccnc12	6	-5
